Experimental findings from PubChem BioAssay (Tox21) are described below.

Inconclusive results are not listed. Where a call stands in place of a potency, no number is given. Activity calls are given as the source filed them. Unless noted, calls follow the shape of the full dose curve.

The first test can be described thus: qHTS assay to identify small molecule agonists of the hypoxia (HIF-1) signaling pathway (AID 1224846; active = well fitted activation curve with a large enough effect in the signal ratio in the repeat runs, not every such curve was filed as active; the % refers to the signal ratio). The conditions noted are these: HRE-bla ME-180 cells, beta-lactamase ratio, 17 h; series mostly up to 76.8 µM. An outline of the steps: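 Steps: seed ME-180 HRE-bla cells (2,000/well, 0.5% dialyzed FBS); incubate 5 hrs at 37C; pin-transfer compounds or DMSO; incubate 17 hrs; add LiveBLAzer B/G substrate CCF4-AM; measure reporter activation by FRET.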
(In general: qHTS replaces the single test concentration by a dilution series.)
`COC(C)(C)OC`: the result was inactive.
The same measure, in the same setting: the result for `CC(C)(C)C(O)/C=C/c1ccc2c(c1)OCO2` (stereo unspecified) reads “inactive”.
Consider `CCCCCCCCCCCCCOC(=O)CCSCCC(=O)OCCCCCCCCCCCCC`, for which the activation is 0.146% [at 15.8 µM] (inactive).
Regarding `O=C(O)CN1C(=O)c2cccc3cccc(c23)C1=O`, the outcome was inactive.
For the compound `CCCCCC`, the outcome was inactive.
As for `COC(OC)OC`, the outcome was inactive.
On the same count and under the same terms, the result for `CC1=C2[C@@H]([C@H](C)CC[C@H]2/C=C(\C)C(=O)O)[C@H](O)C1` reads “inactive”; that for `Cc1ccc(NC(=O)N(C)C)cc1NC(=O)N(C)C`, “inactive”.
Same read-out and setting: the result for `CNC1CCCN(c2c(F)cc3c(=O)c(C(=O)O)cn(C4CC4)c3c2OC)C1` (stereo unspecified) reads “inactive”.
On the same count and under the same terms, the result for `COc1ccc(-n2nc(C(F)F)cc2-c2ccc(S(C)=O)cc2)cc1` (stereo unspecified) reads “inactive”.
On to `Cc1oc(=O)oc1COC(=O)[C@@H]1N2C(=O)[C@@H](NC(=O)[C@H](N)c3ccccc3)[C@H]2SC1(C)C`, for which the outcome was inactive.
Same read-out and setting: the result for `CNCc1ccc(NC(=O)c2c[nH]c3c2C(=O)CCC3)cc1` reads “inactive”.
The same measure, in the same setting: the result for `NC(=O)c1ccccc1[N+](=O)[O-]` reads “inactive”; that for `CN=C(N)NC(=O)Nc1c(C)cccc1C`, “inactive”.
Regarding `CC(=O)Oc1cccc(O)c1`, the result was inactive.
On the same count and under the same terms, the result for `N[C@@H](Cc1cc(I)c(O)c(I)c1)C(=O)O` reads “inactive”; that for `CCC1CCC(CCC(=O)O)C1` (stereo unspecified), “inactive”; that for `CCOc1ncc(F)c(=O)[nH]1`, “inactive”.
The same measure, in the same setting: the result for `CC(C)CC(O)CC(C)C` reads “inactive”; that for `C=Cc1ccc(OC(C)=O)cc1`, “inactive”; that for `CC(C)c1ccc(C#N)cc1`, “inactive”.
The same measure, in the same setting: the result for `SCCc1cnccn1` reads “inactive”.
As to `CCCCCCC(O)CCCCCCCCCCC(=O)OC` (stereo unspecified), the outcome was inactive.
Still for that read-out and setting: the result for `CCCCC(CC)COS(=O)(=O)O` (stereo unspecified) reads “inactive”.
As for `Nc1ccn([C@H]2CS[C@@H](CO)O2)c(=O)n1`, the outcome was inactive.
Still for that read-out and setting: the result for `Cc1ccc(Nc2c(F)cccc2Cl)c(CC(=O)O)c1` reads “inactive”; that for `CCCCCCCCCCCCCC(=O)OCC(O)CO` (stereo unspecified), “inactive”.
Still for that read-out and setting: the result for `COc1ccc(/C=C/C(=O)c2ccc(OC)cc2OC)cc1` reads “inactive”; that for `O=C(O)c1ccc(O)cc1O`, “inactive”.
The same measure, in the same setting: the result for `CCOC(=O)c1ccc(NC(=O)CN2CCCCC2)cc1` reads “inactive”; that for `ClC1=C(Cl)C1(Cl)Cl`, “inactive”.
Consider `CC(C)(C)CCCCCCOC(=O)c1ccccc1C(=O)OCCCCCCC(C)(C)C`, for which the result was inactive.
Same read-out and setting: the result for `CCNc1nc(N)nc(Cl)n1` reads “inactive”; that for `C1=CCC2CC=CC2C1` (stereo unspecified), “inactive”.
On the same count and under the same terms, the result for `O=C(NS(=O)(=O)/C=C/c1ccccc1)c1ccc(F)cc1Cl` reads “inactive”; that for `CS(=O)(=O)c1ccc([C@@H](C[C@H]2CCC(=O)C2)C(=O)Nc2cnccn2)cc1Cl`, “inactive”; that for `O=[N+]([O-])c1ccc2ncccc2c1`, “inactive”.
As for `COC1CCC=CO1` (stereo unspecified), the outcome was inactive.

The next test can be described thus: qHTS assay to identify small molecule agonists of H2AX - cell viability counter screen (AID 1224847).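 Also: wild-type CHO-K1 cells; top concentration of the series differs between compounds; nearly all actives have a fitted effect of over 30% in size.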 The conditions noted are these: CHO-K1 viability, CellTiter-Glo luminescence, 3 h; series mostly up to 154 µM. The method, boiled down: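 For this counter screen, overnight-attached CHO-K1 cells received test compounds (15 concentrations, 0.76% DMSO final); 3 hr later at 37C, CellTiter-Glo reagent was added and luminescence recorded after 30 min at room temperature.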
With `COC(C)(C)OC`, the Potency entry was “inactive”.
Still for that read-out and setting: the result for `CC(C)(C)C(O)/C=C/c1ccc2c(c1)OCO2` (stereo unspecified) reads “inactive”.
`CCCCCCCCCCCCCOC(=O)CCSCCC(=O)OCCCCCCCCCCCCC`: the activity change, negative = cytotoxicity was -1.78% [at 31.6 µM] (inactive).
With `O=C(O)CN1C(=O)c2cccc3cccc(c23)C1=O`, the Potency entry was “inactive”.
Consider `CCCCCC`, for which the Potency entry is “inactive”.
Same read-out and setting: the result for `COC(OC)OC` reads “inactive”; that for `CC1=C2[C@@H]([C@H](C)CC[C@H]2/C=C(\C)C(=O)O)[C@H](O)C1`, “inactive”; that for `Cc1ccc(NC(=O)N(C)C)cc1NC(=O)N(C)C`, “inactive”.
On the same count and under the same terms, the result for `CNC1CCCN(c2c(F)cc3c(=O)c(C(=O)O)cn(C4CC4)c3c2OC)C1` (stereo unspecified) reads “inactive”; that for `COc1ccc(-n2nc(C(F)F)cc2-c2ccc(S(C)=O)cc2)cc1` (stereo unspecified), “inactive”; that for `Cc1oc(=O)oc1COC(=O)[C@@H]1N2C(=O)[C@@H](NC(=O)[C@H](N)c3ccccc3)[C@H]2SC1(C)C`, “inactive”.
Same read-out and setting: the result for `CNCc1ccc(NC(=O)c2c[nH]c3c2C(=O)CCC3)cc1` reads “inactive”; that for `NC(=O)c1ccccc1[N+](=O)[O-]`, “inactive”.
In the case of `CN=C(N)NC(=O)Nc1c(C)cccc1C`, the Potency result is “inactive”.
In the case of `CC(=O)Oc1cccc(O)c1`, the Potency entry was “inactive”.
Still for that read-out and setting: the result for `N[C@@H](Cc1cc(I)c(O)c(I)c1)C(=O)O` reads “inactive”.
Same read-out and setting: the result for `CCC1CCC(CCC(=O)O)C1` (stereo unspecified) reads “inactive”; that for `CCOc1ncc(F)c(=O)[nH]1`, “inactive”; that for `CC(C)CC(O)CC(C)C`, “inactive”.
Still for that read-out and setting: the result for `C=Cc1ccc(OC(C)=O)cc1` reads “inactive”; that for `CC(C)c1ccc(C#N)cc1`, “inactive”.
Take `SCCc1cnccn1`: the Potency result was “inactive”.
For `CCCCCCC(O)CCCCCCCCCCC(=O)OC` (stereo unspecified), the Potency result is “inactive”.
With `CCCCC(CC)COS(=O)(=O)O` (stereo unspecified), the Potency result was “inactive”.
On the same count and under the same terms, the result for `Nc1ccn([C@H]2CS[C@@H](CO)O2)c(=O)n1` reads “inactive”.
On the same count and under the same terms, the result for `Cc1ccc(Nc2c(F)cccc2Cl)c(CC(=O)O)c1` reads “inactive”.
Still for that read-out and setting: the result for `CCCCCCCCCCCCCC(=O)OCC(O)CO` (stereo unspecified) reads “inactive”; that for `COc1ccc(/C=C/C(=O)c2ccc(OC)cc2OC)cc1`, “inactive”.
As for `O=C(O)c1ccc(O)cc1O`, the Potency result is “inactive”.
The same measure, in the same setting: the result for `CCOC(=O)c1ccc(NC(=O)CN2CCCCC2)cc1` reads “inactive”; that for `ClC1=C(Cl)C1(Cl)Cl`, “inactive”; that for `CC(C)(C)CCCCCCOC(=O)c1ccccc1C(=O)OCCCCCCC(C)(C)C`, “inactive”.
Same read-out and setting: the result for `CCNc1nc(N)nc(Cl)n1` reads “inactive”.
Same read-out and setting: the result for `C1=CCC2CC=CC2C1` (stereo unspecified) reads “inactive”; that for `O=C(NS(=O)(=O)/C=C/c1ccccc1)c1ccc(F)cc1Cl`, “inactive”.
Turning to `CS(=O)(=O)c1ccc([C@@H](C[C@H]2CCC(=O)C2)C(=O)Nc2cnccn2)cc1Cl`, the Potency result was “inactive”.
Same read-out and setting: the result for `O=[N+]([O-])c1ccc2ncccc2c1` reads “inactive”; that for `COC1CCC=CO1` (stereo unspecified), “inactive”.
